# Sampled rows, rich in hits. Any-hit rate of the full collection: about 12%.
# JMJD2A Tudor: inhibitors of human JMJD2A Tudor domain | O75164 | Potency, µM (doses to about 114 µM), for the others: at the top dose activity change, negative = inhibition, hits mostly inhibitors | AlphaScreen JMJD2A-Tudor / H3K4me3 peptide binding | 390,000 tested, 4.4% active; also: % is scaled to controls: 0 for no effect and ±100 for the full control effect; nearly all actives have a fitted effect of over 50% in size
# Sfp PPTase inh: blocks B. subtilis Sfp PPTase activity. Q9F4F7. Biochemical Sfp PPTase activity, qHTS. Potency, µM, for inactives: largest response in the series, negative = inhibition, actives largely listed as inhibitors. 310,000 tested, 3.5% active;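 also: the enzyme is Sfp with the accession as filed and its product quenches rhodamine fluorescence; 0% = enzyme reaction without inhibitor and -100% = no enzyme wells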
#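 Sfp 15 nM + cpd, 15 min RT; start w/ rhodamine-CoA 5 uM, BHQ-2-YbbR 12.5 uM (final); 50 mM Hepes pH 7.6, 10 mM MgCl2, 0.01% NP-40, 0.01% BSA; read 525/598 nm at 0 and 30 min.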
# PLK1 PBD inh: inhibitors of human PLK1 polo-box domain binding. Potency, µM, inactives show max response, negative = inhibition, actives largely listed as inhibitors. Plk1 PBD binding of FITC phosphopeptide, fluorescence polarization. 360,000 tested, 2.8% active. AID 720504. P53350; also: series mostly up to about 57 µM; % is scaled to controls: 0 for no effect and ±100 for the full control effect; nearly all actives have a fitted effect of over 65% in size
# Target sequence (P53350 whole entry, looked up, the tested form may be a part): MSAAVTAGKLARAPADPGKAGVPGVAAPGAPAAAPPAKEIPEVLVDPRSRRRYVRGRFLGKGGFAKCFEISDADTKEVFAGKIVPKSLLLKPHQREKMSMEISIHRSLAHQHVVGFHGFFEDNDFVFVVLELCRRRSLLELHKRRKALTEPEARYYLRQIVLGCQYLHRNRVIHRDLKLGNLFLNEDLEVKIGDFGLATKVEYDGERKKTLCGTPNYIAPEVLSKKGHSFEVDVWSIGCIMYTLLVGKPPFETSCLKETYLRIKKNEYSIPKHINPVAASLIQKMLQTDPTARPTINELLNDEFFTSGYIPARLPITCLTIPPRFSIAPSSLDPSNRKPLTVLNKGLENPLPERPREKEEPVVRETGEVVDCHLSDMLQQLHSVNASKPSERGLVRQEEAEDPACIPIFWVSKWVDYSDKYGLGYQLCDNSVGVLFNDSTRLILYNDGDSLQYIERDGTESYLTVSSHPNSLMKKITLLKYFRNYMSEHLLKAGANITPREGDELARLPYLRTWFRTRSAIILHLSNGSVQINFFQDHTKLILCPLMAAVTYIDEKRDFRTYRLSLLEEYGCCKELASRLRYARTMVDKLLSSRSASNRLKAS
# HP1b binding inh: blocks HP1-beta chromodomain binding to methylated histone tails. P83916. AlphaScreen HP1-beta / biotin-H3K9me3 peptide binding. Potency, µM (titrated, usually from 114 µM), inactives show at the highest dose activity change, negative = inhibition, actives largely listed as inhibitors. 390,000 tested, 0.56% active. AID 540317; also: nearly all actives have a fitted effect of over 70% in size
#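 Compound inhibition of the preformed complex between 50 nM HP1-beta and 50 nM biotinylated H3K9me3 peptide was read by AlphaScreen. Buffer was PBS pH 7.4 with 0.01% Tween-20. Incubations ran 30 min at room temperature, with 10 ug/mL donor/acceptor beads.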
# G9a block: G9a (human) methyltransferase inhibition. G9a H3K9 monomethylation, AlphaScreen, 2 h. 350,000 tested, 8.8% active. AID 504332. Potency, µM (series often up to 102 µM), for inactives: at the top dose activity, negative = inhibition, most hits filed as inhibitors; also: % is scaled to controls: 0 for no effect and ±100 for the full control effect; nearly all actives have a fitted effect of over 75% in size
#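 Chemiluminescent proximity detection of H3K9 monomethylation, read after 10 min bead incubation in the dark. Reaction: 20 nM G9a, 500 nM biotin-H3K9 peptide, 20 uM SAM cofactor, 2 h, room temperature, following 15 min enzyme-compound preincubation.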
# BAZ2B block: blocks human BAZ2B; Q9UIF8; AlphaScreen BAZ2B-H3K14Ac peptide displacement; Potency, µM (highest dose often 114 µM), for the others: at the top dose activity change, negative = inhibition, usual class: inhibitors; 360,000 tested, 4.4% active; AID 504333; also: % is scaled to controls: 0 for no effect and ±100 for the full control effect; nearly all actives have a fitted effect of over 60% in size
#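 In this displacement format the biotinylated H3(5-23) peptide acetylated at Lys14 serves as ligand at 50 nM, with BAZ2B at 50 nM in PBS pH 7.4 containing 0.01% Tween-20. Donor and acceptor beads are 10 ug/mL final.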
# The depositor's hits bear a star; u = inconclusive; x = no result shown; [ ] = another dose, or the depositor's remark. Calls follow the shape of the dose curve; as a rule, active = well fitted curve in the direction sought with a large enough effect; inconclusive = small, poorly fitted or top-dose-only effect, or another doubt; inactive = no such curve, though single readings can be large; an effect the other way counts as inactive or inconclusive. Potency is read from the fitted curve at half-maximal effect.
SMILES,JMJD2A Tudor,Sfp PPTase inh,PLK1 PBD inh,HP1b binding inh,G9a block,BAZ2B block
CCc1cccc2c1NC(=O)C21N2CCCC2C(C(=O)c2ccc3ccccc3c2)C12C(=O)Nc1ccccc12 (stereo unspecified),u,23%,-19%,u,u,u
Cc1ccc(NC(=S)Nn2cnnc2)cc1,u,8.9µM*,11µM*,-17%,2.8µM*,u
Cc1nc(SCC(=O)Nc2ccc3c(c2)OCCO3)nc(C)c1C,-9%,u,u,56%,22µM*,-11%
CN(CC(=O)Nc1ccccc1Cl)C(=O)CSc1nncn1C,-17%,x,-10%,21%,u,5%
Cc1ccccc1OCc1nnc(SCc2cc(=O)[nH]c3ccccc23)n1-c1ccccc1,-31%,56µM*,-9%,7%,4%,-8%
O=C(c1ccc(Cl)cc1)N1CCN(c2ccc(F)cc2)CC1,-11%,-6%,0%,28%,10%[59 µM],6%
CC(=O)Nc1ccc(-c2nc3ccc(Cl)cc3[nH]2)cc1,x,-18%,x,x,x,x
CCN(CC)C(=O)Cn1c(=O)cc(C)c2c(C)nn(-c3cccc(Cl)c3C)c21,-29%,x,x,-17%,-3%[59 µM],-9%
COCCNc1nc(NCc2ccccc2)c2cnn(C)c2n1,-16%,8%,-10%,23%,u,-8%[57.1 µM]
C=CCn1c(-c2cccc(OC)c2)nc2nc3ccccc3nc21,1%,7%,-9%,12%,-7%[59 µM],10%
O=C(CSc1ccc2c(c1)OCCO2)N1CCN(c2ccccc2O)CC1,-25%,x,-4%,10%,50µM*,-25%
COc1ccc(/C=C(/NC(=O)c2ccccc2)C(=O)NC2CCS(=O)(=O)C2)cc1 (stereo unspecified),14µM*,9%,15µM*,-10%,-8%[59 µM],7%
CN1CCN(C2=C(Cl)C(=O)N(C3CCCCC3)C2=O)CC1,-18%,-1%,-8%,36%,40µM*,1%
CCCNC(=O)c1csc(Nc2cccc3ccccc23)n1,-33%,-11%,-6%,-5%,16%[0.501 µM],u
CN(C)S(=O)(=O)c1cccc(-c2nnc(SCC(=O)NCCCCCC(=O)O)n2-c2ccc(F)cc2)c1,u,12%,-19%,47%,16µM*,-7%
COc1ccc(NC(=O)CSc2nnc(Cc3ccccc3)o2)c(OC)c1,-10%,6%,-18%,20%,-7%[59 µM],3%
COc1cc(OC)c2ccc(=O)oc2c1C(CC(=O)N1CCN(c2ccccc2)CC1)c1ccc2c(c1)OCO2 (stereo unspecified),40µM*,-1%,-18%,-27%,13%[12.7 µM],40µM*
O=S(=O)(c1cccnc1)N1CCN(c2nc(-c3cccs3)nc3ccccc23)CC1,-23%,x,x,17%,x,x
CCNc1cccc(S(=O)(=O)N2CCN(S(=O)(=O)c3ccc4c(c3)OCCO4)CC2)c1,-35%,x,x,x,x,x
COc1ccc(N2CCN(CC(=O)Nc3ccc(SC(F)F)cc3)CC2)cc1,u,1%,-8%,-15%,u,40µM*
CCCCc1cc(=O)oc2c(C)c(OCc3nn[nH]n3)ccc12,-20%,-13%,-15%,16%,50µM*,-17%
CC(C)N(Cc1ccccc1)C(=O)CCS(=O)(=O)c1cc2c(cc1Cl)NC(=O)CO2,-11%,x,x,63%,19%[59 µM],24%
O=S(=O)(c1cccc(-c2nnco2)c1)N1CCOCC1,-2%,6%,-4%,25%,15%,6%
CC1=CC(C)=Nc2ccccc2N1,-13%,-6%,-5%,20%,40µM*,u
COc1ccc(C2C(C(=O)c3ccco3)=C(O)C(=O)N2CCCn2ccnc2)c(OC)c1 (stereo unspecified),28µM*,-19%,-19%,13%,50µM*,56µM*
SMILES,JMJD2A Tudor,Sfp PPTase inh,PLK1 PBD inh,HP1b binding inh,G9a block,BAZ2B block
Cc1ccc(S(=O)(=O)N2CCN(C(=O)CSc3ncn[nH]3)CC2)c(C)c1,-10%,x,-7%,6%,u,9%
Cc1ccccc1CNc1nc(N(C)C)nc2c1cnn2C,-6%,x,x,17%,0%[12.7 µM],-6%
O=C(O)c1cc(NC(=S)NC(=O)C(c2ccccc2)c2ccccc2)ccc1Cl,-13%,-7%,67µM*,2%,u,-20%
CCC(CC)C(=O)Nc1cccc(-c2nc3cccnc3s2)c1C,-29%,x,x,-4%,-28%[59 µM],-33%
Cc1cc(C)cc(NC(=O)C2CCC(CNC(=O)[C@@H]3Cc4ccccc4CN3)CC2)c1 (stereo partly specified),-3%,15%,-23%,19%[57 µM],-4%,-16%[57.1 µM]
CCOc1ccc(S(=O)(=O)N2CCN(c3ccccc3)CC2)cc1C(N)=O,-12%,x,x,50%,30%[59 µM],u
COCCN(C(=O)COC(=O)CCc1ccccc1OC)c1c(N)n(Cc2ccccc2)c(=O)[nH]c1=O,-30%,x,-3%,29%,13µM*,-1%
O=[N+]([O-])c1cccc(-c2nc(-c3ccccc3)no2)c1,-30%,-3%,19µM*,-21%,x,-11%
CO[C@@H]1COC(=O)[C@H]2CCCN2C(=O)C/C=C\[C@@H](C)[C@H](OC)COC(=O)[C@H]2CCCN2C(=O)C/C=C\[C@H]1C,x,-14%,x,x,x,x
CCOC(=O)C(CS)NCCN[C@@H](CS)C(=O)OCC (stereo partly specified),x,1.6µM*,x,x,u,x
CN(C)[C@@H]1C(=O)C(C(=O)NCN2CCCC2)=C(O)[C@@]2(O)C(=O)C3=C(O)c4c(O)cccc4[C@@](C)(O)C3CC12 (stereo partly specified),x,50µM*,x,x,3.2µM*,1.3µM*
CCc1ccc(-n2nc3ccc(NC(=O)c4ccc5c(c4)OCO5)cc3n2)cc1,7%,15%,1%,35%,u,u
CCn1nnnc1SCC(=O)Nc1cc(OC)cc(OC)c1,u,1%,3.4µM*,-18%,8%,14%
Oc1ccc(N=Nc2c(O)ccc3ccccc23)cc1,10µM*,u,-9%,u,8.9µM*,6.3µM*
CC(NNC(=S)N1CCN(c2ccccn2)CC1)c1nccc2ccccc12 (stereo unspecified),20µM*,x,-4%,25µM*,x,x

# Compound activity deposited in PubChem BioAssay by National Center for Advancing Translational Sciences (NCATS).
